The values that follow come from PubChem BioAssay (NCI).

About 83,000 compounds went through this panel and 20% of them were active in at least one assay; those are over-represented in the sample as a whole.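 48-hour exposure, single concentration, 96-well plates; percent growth endpoint where 0 means no net growth. Active: below 10.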 Unmarked numbers belong to inactive results. Calls of active or inactive are those of the source.

Common to all, as to assay: NCI-60 one-dose screen, 48 h (100 = growth as untreated, 0 = no growth, -100 = all killed)
Assay [1] has as its system T-47D breast.
Assay [2] relates to BT-549 breast.
The test system of assay [3] is MDA-MB-435 melanoma.
Assay [4] concerns SW-620 colon.
The test system of assay [5] is MCF7 breast.
Assay [6] has as its system HCT-116 colon.
In assay [7] the test system is KM12 colon.
Assay [8] concerns MDA-MB-468 breast.
The test system of assay [9] is HCC-2998 colon.

Consider `CC/C(=C(/c1ccc(O)cc1)c1ccc(OCCN(C)C(=O)COCCOCCNC(=O)c2ccc3c(c2)CN([C@@H]2CCC(=O)NC2=O)C3=O)cc1)c1ccccc1`, for which the growth in assay [1] (1 µM) was 28.6%; in [1] (10 µM) it was 33.4%; in assay [2] (1 µM), 5.04% (active); in assay [2] (10 µM) it was 43.1%; in assay [3] (1 µM), 101%; in [3] (10 µM), 97%. Besides, the growth was 81.5% in assay [4] (1 µM); 60.6% in [4] (10 µM); 26.3% in assay [5] (1 µM); 18.9% in assay [5] (10 µM); 97.9% in [6] (1 µM); 102% in assay [6] (10 µM). For the same compound, the growth was 98.9% in [7] (1 µM), 95.5% in assay [7] (10 µM), 5.9% (active) in assay [8] (1 µM) and -23.9% (active) in assay [8] (10 µM).
Turning to `CC/C(=C(\c1ccc(O)cc1)c1ccc(OCCN(C)C(=O)CCOCCNC(=O)c2ccc3c(c2)CN([C@@H]2CCC(=O)NC2=O)C3=O)cc1)c1ccccc1`, the growth in [1] (1 µM) was 38.3%; in assay [1] (10 µM), 50.4%; in assay [2] (1 µM), 9.93% (active); in assay [2] (10 µM), 39.3%; in [3] (1 µM), 100%; in assay [3] (10 µM) it was 95.4%. Also, the growth is 87% in assay [4] (1 µM); 83.6% in assay [4] (10 µM); 27.9% in [5] (1 µM); 24% in [5] (10 µM); 92.7% in [6] (1 µM); 94.8% in [6] (10 µM). Further, the growth in [9] (1 µM) was 99%; in assay [9] (10 µM), 103%; in [7] (1 µM), 102%; in [7] (10 µM) it was 103%; in [8] (1 µM) it was 25.6%; in assay [8] (10 µM), 5.97% (active).
Consider `Nc1nn2c(-c3cc4cc(Br)ccc4oc3=O)ccnc2c1N=Nc1ccc(S(N)(=O)=O)cc1`, for which the growth was 77% in assay [1] (10 µM unless noted); 128% in assay [2] (10 µM unless noted); 78.5% in [3] (10 µM unless noted); 58.6% in [4] (10 µM unless noted); 71.4% in [5] (10 µM unless noted); 56% in [6] (10 µM unless noted). Besides, the growth in [9] (10 µM unless noted) is 54.8%; in assay [7] (10 µM unless noted), 48.3%.
Consider `CN1CCc2c(sc3ncnc(N/N=C/c4cccc(Cl)c4Cl)c23)C1`, for which the growth in [1] (10 µM unless noted) was -6.02% (active); in assay [2] (10 µM unless noted), 63.3%; in [3] (10 µM unless noted) it was 39.3%; in assay [4] (10 µM unless noted), -36.9% (active); in assay [5] (10 µM unless noted), -39.1% (active); in [6] (10 µM unless noted), -82.8% (active). Also, the growth in assay [9] (10 µM unless noted) was 6.03% (active); in [7] (10 µM unless noted), 88%.
`O=C1CC(c2ccc(I)cc2)OC2C=Cc3ccccc3C12` (stereo unspecified): the growth in assay [1] (10 µM unless noted) was 87.8%; in assay [2] (10 µM unless noted) it was 108%; in assay [3] (10 µM unless noted), 97.4%; in [4] (10 µM unless noted) it was 103%; in assay [5] (10 µM unless noted), 83.3%; in assay [6] (10 µM unless noted), 98.9%. The figures for the growth in assay [9] (10 µM unless noted) and in assay [7] (10 µM unless noted) were 117% and 92.9%, respectively.
As for `COc1ccc(NC(=O)Cn2c(/C=C/c3cccc(Br)c3)nc3ccccc3c2=O)cc1`, the growth in assay [1] (10 µM unless noted) was -16.6% (active); in assay [2] (10 µM unless noted), 56.1%; in assay [3] (10 µM unless noted), 67%; in [4] (10 µM unless noted), 32.2%; in [5] (10 µM unless noted) it was 34.2%; in assay [6] (10 µM unless noted), 26.2%. For the same compound, the growth in assay [9] (10 µM unless noted) is 84.5%; in assay [7] (10 µM unless noted) it was 87.7%.
As to `CCCCCCCCc1ccc(C(=O)Nc2ccc(C)cc2C(=O)O)cc1`, the growth in assay [1] (10 µM unless noted) is 94%; in [2] (10 µM unless noted) it was 104%; in [3] (10 µM unless noted), 104%; in assay [4] (10 µM unless noted), 103%; in assay [5] (10 µM unless noted), 85.2%; in [6] (10 µM unless noted) it was 75.5%. The growth in [9] (10 µM unless noted) is 106%; in assay [7] (10 µM unless noted), 50.3%.
`O=CNc1cccc(-n2cnc3cc(-c4ccc(O)cc4)ccc32)c1`: the growth in assay [1] (10 µM unless noted) was 37.5%; in assay [2] (10 µM unless noted), 52.6%; in assay [3] (10 µM unless noted), 24.1%; in assay [4] (10 µM unless noted), 46.3%; in assay [5] (10 µM unless noted), 35%; in assay [6] (10 µM unless noted) it was 14.1%. The values for the growth in assay [9] (10 µM unless noted) and in assay [7] (10 µM unless noted) were 43.5% and 26.4%, respectively.
As for `CC/C(=C(/c1ccc(O)cc1)c1ccc(OCCN(C)C(=O)COCCOCCNC(=O)Cc2ccc3c(c2)CN([C@@H]2CCC(=O)NC2=O)C3=O)cc1)c1ccccc1`, the growth in assay [1] (1 µM) was 19.2%; in assay [1] (10 µM) it was 6.14% (active); in [2] (1 µM), -20.3% (active); in assay [2] (10 µM), -26% (active); in assay [3] (1 µM), 107%; in [3] (10 µM), 73.6%. Besides, the growth in assay [4] (1 µM) is 84.2%; in assay [4] (10 µM), 29.6%; in assay [5] (1 µM) it was 36.1%; in assay [5] (10 µM), 19.6%; in [6] (1 µM), 96.4%; in assay [6] (10 µM), 101%. For the same compound, the growth in assay [9] (1 µM) is 97.3%; in [9] (10 µM), 48.9%; in [7] (1 µM) it was 105%; in [7] (10 µM) it was 50.3%; in assay [8] (1 µM), 1.33% (active); in [8] (10 µM), -15.7% (active).
As to `COc1ccc(C2=Nc3c(N)nc(N)nc3NC(c3ccc(Oc4nc(Nc5ccc(F)cc5)nc(N(C)C)n4)c(OC)c3)C2)cc1` (stereo unspecified), the growth in assay [1] (10 µM unless noted) was 70.3%; in [2] (10 µM unless noted) it was 66.2%; in assay [3] (10 µM unless noted) it was 81.9%; in assay [4] (10 µM unless noted) it was 76.6%; in assay [5] (10 µM unless noted), 38.8%; in [6] (10 µM unless noted), 44.2%. Also, the growth was 80.1% in [9] (10 µM unless noted) and 74.9% in [7] (10 µM unless noted).
In the case of `O=C1Nc2cc(-c3ccc(NS(=O)(=O)c4ccc([N+](=O)[O-])cc4)cc3)ccc2/C1=C/c1ccc[nH]1`, the growth in assay [1] (10 µM unless noted) was 15.9%; in [2] (10 µM unless noted), -23% (active); in assay [3] (10 µM unless noted), 1.34% (active); in assay [4] (10 µM unless noted), 6.1% (active); in [5] (10 µM unless noted), -23.6% (active); in assay [6] (10 µM unless noted), -48.6% (active). The growth is 32.2% in assay [9] (10 µM unless noted), 27.5% in assay [7] (10 µM unless noted) and -29.6% (active) in [8] (10 µM unless noted).
For the compound `COc1cc(CNC(=O)C[C@H](C)CCC=C(C)C)ccc1OCc1cn(-c2ccc(Br)cc2)nn1`, the growth was 49.3% in assay [1] (10 µM unless noted); 93.6% in assay [2] (10 µM unless noted); 98.3% in [3] (10 µM unless noted); 91.7% in [4] (10 µM unless noted); 60.2% in [5] (10 µM unless noted); 41.9% in assay [6] (10 µM unless noted). Moreover, the values for the growth in assay [9] (10 µM unless noted), in assay [7] (10 µM unless noted) and in assay [8] (10 µM unless noted) were 95.8%, 94.6% and 46.7%, respectively.
